The source of these data is PubChem BioAssay AID893 (National Center for Advancing Translational Sciences (NCATS), 2007).

Out of some 75,000 compounds screened, about 5,700 (7.6%) were called active. Where a call stands in place of a potency, no number is given. Roughly 7% stayed inconclusive and do not appear here. For the sample, actives were picked, then their nearest neighbours and some compounds at random. Values without a mark were called inactive. Calls come from the whole dose curve; as a rule, active = well fitted inhibition curve with a large enough effect; inconclusive = small, poorly fitted or top-dose-only effect; inactive = no such curve, though single readings can be large or run the other way.
Potency is the fitted concentration of half-maximal effect.

The experiment deals with 3-hydroxyacyl-CoA dehydrogenase type-2 (Homo sapiens) (UniProt Q99714). The experiment is described as follows: qHTS Assay for Inhibitors of HSD17B4, hydroxysteroid (17-beta) dehydrogenase 4. Note: nearly all actives have a fitted effect of over 70% in size. Particulars: recombinant HSD17B10, NADH fluorescence kinetic; series mostly up to 57.1 µM. A digest of the protocol: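 20 nM HADH2, pH 9.0 Tris/Tween; cpd preinc 15 min RT; start w/ 1 mM NAD+ + 90 uM b-hydroxybutyryl-CoA; kinetic fluor ex360/em450 q30s x 4 min; delta last-first.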
For `CCc1ccc(NC(=O)CSc2nc3ccccc3c(=O)n2CCN2CCOCC2)cc1`, the Potency result was “inactive”.

Take `Cc1ccc(Cn2ccc(NC(=O)c3cc(C(C)C)on3)n2)cc1`: the Potency entry is “inactive”.

In the case of `COC(=O)c1cccc(NC(=O)CSc2nc(C)cc(=O)[nH]2)c1`, the Potency result is “inactive”.

Regarding `Cc1c(C(=O)Nc2ccccc2Cl)oc2ccc(S(=O)(=O)N3CCC4(CC3)OCCO4)cc12`, the Potency is 25.1 µM (active).

Regarding `CC(C)[C@@H](OCc1ccccc1)[C@H](C)/C=N\OC[C@@H](C)[C@H](OCc1ccccc1)C(C)C`, the activity change, negative = inhibition was 2.53% [at 11.4 µM].

On to `CC(C)CC1(C(=O)NCc2ccccn2)C=CCN1C(=O)c1ccccc1` (stereo unspecified), for which the Potency entry is “inactive”.

Turning to `CCCCCCCCCCCC(=O)O`, the Potency result is “inactive”.

Turning to `C=CCOc1ccc(/C=N/n2cncn2)cc1OC`, the Potency is 15.8 µM (active).

For `Cn1c2c(c(=O)n(C)c1=O)C1c3ccccc3OCC1C(C)(C)O2` (stereo unspecified), the Potency result was “inactive”.

In the case of `Cc1c(O)c(Br)c(C)c(O)c1Br` (tested in a mixture with another compound), the Potency was 0.794 µM (active).

On to `COC(=O)c1ccc2c(c1)S(=O)(=O)NC(=NCCCN1CCOCC1)S2`, for which the Potency entry was “inactive”.

Take `COc1ccc2[nH]c(=O)c(CN(Cc3nnnn3CCc3ccccc3)CC3CCCO3)cc2c1` (stereo unspecified): the Potency was 25.1 µM (active).

For `COc1cc(-c2nc(-c3ccncc3)no2)cc(OC)c1OC`, the Potency entry is “inactive”.

As to `Cc1ccnc(SCCn2c(N(C)Cc3ccccc3)nc3c2c(=O)n(C)c(=O)n3C)n1`, the Potency is 31.6 µM (active).

In the case of `CCOc1ccc(C(=O)Nc2cc(OC)ccc2OC)cc1`, the Potency entry is “inactive”.

With `CCNC(=S)NCC`, the Potency result is “inactive”.

Take `CCOC(=O)c1c(NC(=O)c2cccs2)sc(C)c1C`: the Potency entry is “inactive”.

For the molecule `NC(=O)COc1ccc2c3c(c(=O)oc2c1)CCCCC3`, the Potency is 25.1 µM (active).

As for `CN1CCN(c2ncncc2-c2ccc(C(=O)N(C)C)cc2)CC1`, the Potency result was “inactive”.

With `C=CC(=O)OCCOCCOCCOCCOC(=O)C=C`, the Potency entry was “inactive”.

With `O=C(c1ccco1)N1CCC2(CC1)CCN(c1ncccn1)CC2`, the Potency was 31.6 µM (active).

With `O=C(CSc1nnc(-c2ccco2)n1-c1ccccc1)NCCc1ccccc1`, the Potency result was “inactive”.

`Cn1c(-c2ccco2)nc2cc3ccccc3cc21`: the Potency was 25.1 µM (active).

Take `COc1cc2c(cc1NC(=O)CN1CCN(S(=O)(=O)c3ccc(F)cc3)CC1)oc1ccccc12`: the Potency is 3.16 µM (active).

For `COC(=O)c1ccccc1NC(=O)c1ccccc1NS(C)(=O)=O`, the Potency entry is “inactive”.

Consider `Cn1c(CN2CCOCC2)nc2cc(NC(=O)c3ccc(Cl)cc3)ccc21`, for which the Potency result is “inactive”.

Regarding `COc1cccc(Cn2c(=O)c(C)nc3cnc(Oc4ccccc4)nc32)c1`, the Potency result is “inactive”.

Regarding `Cc1nc2cnc(Nc3ccccc3)nc2n(Cc2ccc(F)cc2)c1=O`, the Potency result is “inactive”.

Take `Cc1ccc(-c2nn(CC(C)(C)C)c3ncnc(N)c23)cc1`: the Potency entry was “inactive”.

On to `O=C(CCN1C(=O)c2ccncc2C1=O)Nc1ccc2c(c1)OCCO2`, for which the Potency entry was “inactive”.

On to `COc1c(F)c(F)c(-c2csc(N)n2)c(F)c1F`, for which the Potency result was “inactive”.

Take `CC(C)(C)c1nc(NCC2CCCO2)c2nnn(Cc3ccccc3)c2n1` (stereo unspecified): the Potency entry was “inactive”.

Consider `c1cc(-n2cnnn2)ccc1NC1=NCCC1`, for which the Potency entry was “inactive”.

For `Nc1ncnc2c1ncn2C1CC(O)C(CO)O1` (stereo unspecified), the Potency entry was “inactive”.

As for `O=C(CCn1c(=S)[nH]c2ccccc2c1=O)NCCCN1CCCC1=O`, the Potency result is “inactive”.

In the case of `COc1ccccc1Nc1ncc(C(C)=O)c(C)n1`, the Potency entry is “inactive”.

As to `Fc1ccccc1OCCSc1nc2ccccc2o1`, the Potency entry was “inactive”.

For the molecule `Cc1nc(C)c(C(=O)Nc2cccc(C)c2C)o1`, the Potency entry is “inactive”.

For `C[C@@H]1O[C@@H](O[C@@H]2[C@@H](O)[C@H](OCCc3ccc(O)c(O)c3)O[C@H](CO[C@@H]3O[C@H](CO)[C@@H](O)[C@H](O)[C@H]3O)[C@H]2OC(=O)/C=C/c2ccc(O)c(O)c2)[C@H](O)[C@H](O)[C@H]1O`, the Potency was 2 µM (active).

On to `CC(=O)c1c(C)n(-c2ccc(N(C)C)cc2)c2ccc(OCC(N)=O)cc12`, for which the Potency result is “inactive”.

`COC(=O)c1ccc(C2C3=C(Nc4nnnn42)c2ccccc2OC3)cc1` (stereo unspecified): the Potency is 25.1 µM (active).

Take `CC[C@]1(C)CC(=O)NC1=O`: the Potency result is “inactive”.

As for `COc1ccc(C(=O)OCC(=O)c2ccc(C)c(S(=O)(=O)N3CCOCC3)c2)cc1OC`, the Potency result is “inactive”.

For the molecule `Cc1cccc(NC(=O)CSC(N)=O)c1C`, the Potency is 31.6 µM (active).

Regarding `COCCNc1nc(-n2nc(C)cc2C)nc2sc3c(c12)CCCC3`, the Potency is 25.1 µM (active).

In the case of `CC(NC(=O)c1ccc(Cl)cc1)C(=O)N1CCCCC1` (stereo unspecified), the Potency result was “inactive”.

Regarding `Cc1ccc(S(=O)(=O)NC(=O)NN2C[C@H]3CCC[C@@H]3C2)cc1`, the activity change, negative = inhibition was 0.302% [at 25.6 µM].

As to `CCCOC(=O)c1[nH]c2c(c1C)C(=O)CC(c1cc(OC)c(OC)c(OC)c1)C2` (stereo unspecified), the Potency result is “inactive”.

In the case of `CCCCNC(=O)c1c[nH]c2ccc(S(=O)(=O)Nc3ccc(OCC)cc3)cc2c1=O`, the Potency entry was “inactive”.

Turning to `Cc1cc(C)cc(N(CC(=O)Nc2c(C)n(C)n(-c3ccccc3)c2=O)S(C)(=O)=O)c1`, the Potency entry was “inactive”.

Turning to `COC(=O)c1c(NC(=O)CSc2nncs2)sc2c1CCCCC2`, the Potency entry was “inactive”.

Take `Cc1cccc(-c2cc(=O)c3cc(C)ccc3o2)c1`: the Potency is 31.6 µM (active).

As for `C=C[C@](C)(O)CCC1C(=C)CCC2[C@@](C)(CO)CCC[C@@]12C` (stereo partly specified), the Potency result is “inactive”.

On to `COC(=O)c1ccc(/C=N\n2c(C)nnc2C)cc1`, for which the Potency result was “inactive”.

For the molecule `CCC(C)NC(=O)C1CCC(=O)N1Cc1ccc(C)cc1` (stereo unspecified), the Potency result was “inactive”.

Turning to `COCCn1c(=O)[nH]c2cc(C(=O)NCc3cccnc3)ccc2c1=O`, the Potency is 31.6 µM (active).

Take `COc1cc(OC)c(C(=O)NC2CCCCCC2)cc1OC`: the Potency result was “inactive”.

Consider `COC(=O)c1ccc2c(=O)n(CC3CCCO3)c(=S)[nH]c2c1` (stereo unspecified), for which the Potency result is “inactive”.

Take `CCCCC(CC)CN` (stereo unspecified): the Potency result was “inactive”.

In the case of `CN1C(=O)c2ccccc2C(C(=O)NCCCN2CCCC2)C1c1c[nH]c2ccccc12` (stereo unspecified), the Potency result was “inactive”.

Turning to `C=CC(=O)c1ccc2ccccc2c1`, the Potency was 25.1 µM (active).

In the case of `CC(=O)OC1CCC2(O)CC1(C)CCC1C2CC1(C)C` (stereo unspecified), the Potency entry is “inactive”.

For `CCN1C(=O)C(C(=O)NC(C)c2ccccc2)C2CC1(C)Oc1ccccc12` (stereo unspecified), the Potency result is “inactive”.

Regarding `CC(C)(C)[Si](OCC[C@@H]1C[C@@]1(C)[C@@H](NP(=O)(c1ccccc1)c1ccccc1)c1ccccc1)(c1ccccc1)c1ccccc1`, the Potency result is “inactive”.

As to `CCC1=[N+]([O-])C(C)(/C(C)=N\O)N(O)C1(C)C` (stereo unspecified), the Potency entry is “inactive”.

Consider `COC(=O)[C@@H]1CC[C@H](C)[C@@H](c2ccc(C)cc2)N1C(=O)c1ccc(/C=N\OC[C@@H](O)COCc2ccco2)cc1`, for which the activity change, negative = inhibition was -1.91% [at 11.4 µM].

In the case of `CN1CCC(CNC(=O)c2ccc(-n3c(=O)c(=O)[nH]c4ccccc43)cc2)CC1`, the Potency entry was “inactive”.

Turning to `CCOC(=O)CSc1nnc(CNc2nc(-c3ccccc3)cs2)n1C`, the Potency result was “inactive”.

`COc1ccc(-n2c(=O)c(C)nc3cnc(N4CCOCC4)nc32)cc1`: the Potency entry is “inactive”.

`N#Cc1nc(COc2ccc(Cl)cc2)oc1N1CCCC1`: the Potency result was “inactive”.

As for `Cc1ccc(SCCN2C(=O)NC(C)(C)C2=O)cc1`, the Potency result was “inactive”.
